Test results taken from PubChem BioAssay (Tox21).
Records with an inconclusive call do not appear. Where a call stands in place of a potency, no number is given. Activity calls are given as the source filed them. Unless noted, calls follow the shape of the dose curve; as a rule, active = well fitted curve in the direction sought with a large enough effect in the repeat runs; inconclusive = weak or mixed curves; inactive = no such curve, though single readings can be large; an effect the other way counts as inactive or inconclusive.

What was measured:
[1] = qHTS assay to identify small molecule agonists of the vitamin D receptor (VDR) signaling pathway - cell viability counter screen (AID 743224); also: series mostly up to about 63 µM; nearly all actives have a fitted effect of over 50% in size
Outline: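 Viability is measured in the same wells as the VDR-bla reporter assay: after 16 h compound treatment and 2 h substrate loading, CellTiter-Glo is added and luminescence read 30 min later.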

[2] = qHTS assay to identify small molecule agonists of the NFkB signaling pathway (AID 1159509; active = well fitted curve in the direction sought with a large enough effect in the signal ratio in the repeat runs, not every such curve was filed as active; the % refers to the signal ratio; also: series mostly up to about 61 µM)
Outline: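 After overnight attachment, reporter cells received test compounds, DMSO or positive controls and were incubated 5 hr at 37 C. FRET substrate was then added for 1.5 hr at room temperature before dual-emission fluorescence reading.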

[3] = qHTS assay to identify small molecule agonists of the NFkB signaling pathway - cell viability counter screen (AID 1159515; calls by dose curve; also: series mostly up to about 61 µM; nearly all actives have a fitted effect of over 55% in size)
Outline: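 Multiplexed viability readout: after the 5 hr compound exposure and 1.5 hr FRET substrate step, CellTiter-Glo reagent went into the same NFkB-bla ME-180 wells; ATP luminescence was measured after 30 min at room temperature.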

[4] = qHTS assay to identify small molecule agonists of the endoplasmic reticulum stress response signaling pathway (AID 1159516; active = well fitted activation curve with a large enough effect in the signal ratio in the repeat runs, not every such curve was filed as active; the % refers to the signal ratio)
Outline: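 Tox21 10K library screened in quantitative HTS format on ESRE-bla HeLa cells, a beta-lactamase reporter under ER stress response element control; 5 hr treatment, FRET read.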

[5] = qHTS assay to identify small molecule antagonists of the retinoid-related orphan receptor gamma (ROR-gamma) signaling pathway - cell viability counter screen (AID 1159520); also: nearly all actives have a fitted effect of over 50% in size
Outline: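 Tet-on ROR gamma CHO cells (1,000/well) were plated 4 hr, given compounds in DMSO for 2 hr at 37 C, then induced with 1 uM final doxycycline for 16 hr. Viability was read as ATP by CellTiter-Glo luminescence after 30 min.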

[6] = biological target: Nuclear receptor ROR-gamma (Homo sapiens) (UniProt P51449); test: qHTS assay to identify small molecule antagonists of the retinoid-related orphan receptor gamma (ROR-gamma) signaling pathway (AID 1159521; also: nearly all actives have a fitted effect of over 50% in size; also: potency is read from the fitted curve at half-maximal effect)
Outline: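 Inducible-expression reporter assay: doxycycline (1 uM final) switched on RORγ in CHO cells bearing a ROR response element-luciferase construct, with test compounds present from 2 h beforehand. Decreased luminescence after 16 h defined antagonist activity.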

[7] = qHTS assay to identify small molecule agonists of the AP-1 signaling pathway (AID 1159526; calls by dose curve; also: potency is read from the fitted curve at half-maximal effect)
[8] = qHTS assay to identify small molecule antagonists of the vitamin D receptor (VDR) signaling pathway - cell viability counter screen (AID 743225); also: nearly all actives have a fitted effect of over 50% in size
Outline: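 Same-well multiplex: following 16 h treatment of HEK 293T cells carrying a UAS-driven beta-lactamase reporter with compound and agonist (3 nM final), and a 2 h FRET substrate step, CellTiter-Glo was added and luminescence read after 30 min.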

[9] = qHTS assay to identify small molecule agonists of the endoplasmic reticulum stress response signaling pathway - cell viability counter screen (AID 1159517; calls by dose curve)
Outline: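 Luminescence readout: CellTiter-Glo, 30 min RT, same wells as the ESRE-bla reporter read. HeLa ESRE-bla, 1,500 cells/well, o/n 37 C; cpd 5 hr 37 C/5% CO2.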

[10] = qHTS assay to identify small molecule agonists of the AP-1 signaling pathway - cell viability counter screen (AID 1159525; calls by dose curve; also: nearly all actives have a fitted effect of over 55% in size)
Outline: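 ME-180 AP-1-bla, 2500 cells/well, Opti-MEM + 0.5% dialyzed FBS; overnight 37 °C; cpd 15-pt titration, 5 h 37 °C; CellTiter-Glo 30 min RT; luminescence read; normalised to TOAB and DMSO controls.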

| SMILES | outcome [1] | outcome [2] | outcome [3] | outcome [4] | Potency [5] | Potency [6] | Potency [7] | outcome [8] | outcome [9] | outcome [10] |
| --- | --- | --- | --- | --- | --- | --- | --- | --- | --- | --- |
| CCCCCCOC(=O)c1ccccc1 | inactive | inactive | inactive | inactive | inactive | inactive | inactive |  |  |  |
| COc1cccc([C@H](O)C2CCN(CCc3ccc(F)cc3)CC2)c1OC | inactive | inactive | inactive | inactive | inactive | inactive | inactive | inactive |  |  |
| CC/C=C\CCO | inactive |  | inactive | inactive | inactive |  | inactive | inactive | inactive | inactive |
| O=C(O)CNc1ccccc1 | inactive | inactive | inactive | inactive | inactive | inactive | inactive | inactive |  | inactive |
| O=C(O)c1ccncc1 | inactive | inactive | inactive | inactive | inactive | inactive | inactive | inactive |  |  |
| O=C(O)c1c2ccccc2cc2ccccc12 | inactive | inactive | inactive | inactive | inactive | 13.6 µM (active) | 24.5 µM (active) | inactive |  | inactive |
| CC(O)CN (stereo not drawn) | inactive | inactive | inactive | inactive | inactive | inactive | inactive | inactive |  | inactive |
| CC(=O)Nc1ccccc1O | inactive | inactive | inactive | inactive | inactive | inactive | inactive | inactive |  | inactive |
| O=C(O)CCc1nc2ccccc2[nH]1 | inactive | inactive | inactive | inactive | inactive | inactive | inactive | inactive |  | inactive |
| O=[N+]([O-])c1ccccc1CCO | inactive | inactive | inactive | inactive | inactive | inactive | inactive | inactive |  | inactive |
| CC(C)(C)c1ccc(CCC=O)cc1 | inactive | inactive | inactive | inactive | inactive | inactive | inactive | inactive |  | inactive |
| CCCCOC(=O)C(C)Oc1ccc(Oc2ccc(C(F)(F)F)cn2)cc1 (stereo not drawn) | inactive | inactive | inactive | inactive | inactive | inactive | inactive | inactive |  |  |
| Cc1c(Cl)cccc1[N+](=O)[O-] | inactive | inactive | inactive | inactive | inactive | inactive | inactive | inactive |  | inactive |
| COc1cc(C)c(Cc2cnc(N)nc2N)cc1OC | inactive | inactive | inactive | inactive | inactive | inactive | inactive | inactive |  | inactive |
| c1ccc(CN(Cc2ccccc2)Cc2ccccc2)cc1 |  | inactive | inactive | inactive | inactive | inactive | inactive | inactive |  | inactive |
| CC[C@H](NC(C)C)[C@H](O)c1ccc(O)c2[nH]c(=O)ccc12 | inactive | inactive | inactive | inactive | inactive | inactive | inactive | inactive |  | inactive |
| CC(=O)OCC(=O)[C@@]1(O)CC[C@H]2[C@@H]3CCC4=CC(=O)C=C[C@]4(C)[C@@]3(F)[C@@H](O)C[C@@]21C | inactive | inactive | inactive | inactive | inactive | inactive | inactive | inactive |  | inactive |
| CC/C=C/CCO | inactive |  | inactive | inactive | inactive |  | inactive |  | inactive | inactive |
